This note sets out measurements from PubChem BioAssay (EPA / NIEHS).

Broadly, the AC50 is the midpoint of the concentration-response curve, whichever way the signal moves.

Read-out in experiment [1]: Tissue plasminogen activator (tPA), PLAT (gene 5327)
Nature of the experiment: BSK_BE3C_tPA: BioMAP Diversity Plus: BE3C Assay for Tissue plasminogen activator (tPA) Biomarker Activity (AID 2283041).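 For outcome: tPA level quantified by ELISA one day after compound addition.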 The conditions noted are these: primary human bronchial epithelial cells; actives raise or lower the signal. The essentials: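 Primary human lung bronchial epithelial cultures receive test chemical; after 24 h, tPA is quantified by ELISA, and gain or loss of signal is fitted bidirectionally relative to DMSO baseline.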

Read-out in experiment [2]: Interleukin-8 (IL8), CXCL8 (gene 3576)
Nature of the experiment: BSK_CASM3C_IL8: BioMAP Diversity Plus: CASM3C Assay for Interleukin-8 (IL8) Biomarker Activity (AID 2283042).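 Note: IL-8 protein level quantified by ELISA.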 The conditions noted are these: primary human coronary artery smooth muscle cells; actives raise or lower the signal.

Read-out in experiment [3]: Human Leukocyte Antigen - DR isotype (HLADR), HLA-DRA (gene 3122)
Kind of experiment: BSK_CASM3C_HLADR: BioMAP Diversity Plus: CASM3C Assay for Human Leukocyte Antigen - DR isotype (HLADR) Biomarker Activity (AID 2283043).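 Note: cell-surface HLA-DR protein level quantified by ELISA.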 The conditions noted are these: primary human coronary artery smooth muscle cells; actives raise or lower the signal.

Read-out in experiment [4]: Macrophage colony-stimulating factor (MCSF), CSF1 (gene 1435)
Nature of the experiment: BSK_CASM3C_MCSF: BioMAP Diversity Plus: CASM3C Assay for Macrophage colony-stimulating factor (MCSF) Biomarker Activity (AID 2283044).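 Note: M-CSF protein amount quantified by ELISA after 24 h exposure.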 The conditions noted are these: primary human coronary artery smooth muscle cells; actives raise or lower the signal.

Read-out in experiment [5]: Low-density lipoprotein receptor (LDLR), LDLR (gene 3949)
Nature of the experiment: BSK_CASM3C_LDLR: BioMAP Diversity Plus: CASM3C Assay for Low-density lipoprotein receptor (LDLR) Biomarker Activity (AID 2283045).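 Note: LDLR protein level on the cell surface quantified by ELISA.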 The conditions noted are these: primary human coronary artery smooth muscle cells; actives raise or lower the signal.

Read-out in experiment [6]: Monocyte Chemoattractant Protein-1 (MCP1), CCL2 (gene 6347)
Kind of experiment: BSK_CASM3C_MCP1: BioMAP Diversity Plus: CASM3C Assay for Monocyte Chemoattractant Protein-1 (MCP1) Biomarker Activity (AID 2283046).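 Note: MCP-1 level quantified by ELISA 24 h after dosing.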 The conditions noted are these: primary human coronary artery smooth muscle cells; actives raise or lower the signal.

The nature of experiment [7]: BSK_CASM3C_Proliferation: Cell Proliferation Assessment in the BioMAP Diversity Plus: CASM3C Assay (AID 2283047).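 Note: sulforhodamine B total protein stain as relative cell number at 560 nm; sub-confluent cells exposed 48 h before staining; fitted both ways against DMSO so gain or loss of cell number.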 The conditions noted are these: primary human coronary artery smooth muscle cells.
Read-out in experiment [8]: Monokine induced gamma interferon (MIG), CXCL9 (gene 4283)
Kind of experiment: BSK_CASM3C_MIG: BioMAP Diversity Plus: CASM3C Assay for Monokine induced gamma interferon (MIG) Biomarker Activity (AID 2283048).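 Note: MIG protein level measured by ELISA.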 The conditions noted are these: primary human coronary artery smooth muscle cells; actives raise or lower the signal.

Read-out in experiment [9]: serum amyloid A (SAA), SAA1 (gene 6288)
Nature of the experiment: BSK_CASM3C_SAA: BioMAP Diversity Plus: CASM3C Assay for serum amyloid A (SAA) Biomarker Activity (AID 2283049).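 Note: SAA protein level quantified by ELISA.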 The conditions noted are these: primary human coronary artery smooth muscle cells; actives raise or lower the signal.

Experiment [10] is described as follows: BSK_CASM3C_SRB: Viability Assessment in the BioMAP Diversity Plus: CASM3C Assay (AID 2283050).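 Note: total protein by SRB staining as cytotoxicity measure in parallel cultures; cells exposed to compound for 24 h.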 The conditions noted are these: primary human coronary artery smooth muscle cells.

More than one record can exist for a structure, and the calls need not agree. The source made the active and inactive calls. Rule for the calls: active = hit-call score of the fitted dose curve at least 0.9, where 1 is the maximum; inactive = score below 0.9.

Take `Cc1ccc2nc3sc(=O)sc3nc2c1`: the outcome in experiment [1], in [2], in experiment [3], in experiment [4], in [5] and in experiment [6] was inactive. The outcome in [7], in [8], in experiment [9] and in experiment [10] was inactive.

`OC(Cc1ccccc1Cl)(Cn1cncn1)C1(Cl)CC1` (stereo unspecified): the outcome in experiment [1], in experiment [2], in experiment [3], in experiment [4], in experiment [5] and in experiment [6] was inactive. Further, the result in experiment [7], in experiment [8], in experiment [9] and in experiment [10] was inactive.

On to `COc1ccccc1N`, for which the outcome in experiment [1], in experiment [2], in [3], in experiment [4], in experiment [5] and in experiment [6] was inactive. The result in experiment [7], in experiment [8], in experiment [9] and in experiment [10] was inactive.

As for `Cc1cc(Cl)ccc1OC(C)C(=O)O` (stereo unspecified), the outcome in experiment [1], in [2], in [3], in [4], in experiment [5] and in experiment [6] was inactive. Besides, the result in experiment [7], in experiment [8], in experiment [9] and in experiment [10] was inactive.

For the compound `CC(C)N(C(=O)CCl)c1ccccc1`, the outcome in [1] was inactive. Further, the AC50 in [2] is 27.1 µM (active); in [3], 6.14 µM (active); in experiment [4] it was 13.3 µM (active); in experiment [5], 5.57 µM (active); in experiment [6], 6.89 µM (active); in experiment [7] it was 6.4 µM (active). The AC50 in experiment [8] is 12.4 µM (active); in experiment [9], 4.5 µM (active); in experiment [10], 6.28 µM (active).

`Cc1cc(C)cc(C)c1`: the result in experiment [1], in experiment [2], in experiment [3], in experiment [4], in [5] and in experiment [6] was inactive. The outcome in experiment [7], in experiment [8], in experiment [9] and in experiment [10] was inactive.

Consider `O=[N+]([O-])c1ccc(Nc2ccccc2)cc1`, for which the result in experiment [1], in [2], in experiment [3], in [4], in experiment [5] and in experiment [6] was inactive. Also, the result in experiment [7], in experiment [8], in [9] and in [10] was inactive.

Regarding `[Cl][Sn]([c]1ccccc1)([c]1ccccc1)[c]1ccccc1`, the AC50 in experiment [1] is 0.0792 µM (active); in [2], 0.499 µM (active); in [3] it was 0.261 µM (active); in experiment [4], 0.718 µM (active); in [5], 0.343 µM (active); in experiment [6], 0.599 µM (active). For the same compound, the AC50 is 0.134 µM (active) in experiment [7], 0.524 µM (active) in experiment [8], 0.522 µM (active) in [9] and 0.688 µM (active) in [10].

For the compound `Cc1ccccc1OP(=O)(Oc1ccccc1C)Oc1ccccc1C`, the AC50 in [1] was 7.43 µM (active); in [3] it was 32.9 µM (active); in experiment [4] it was 29.4 µM (active); in experiment [6], 24.3 µM (active); in experiment [7] it was 24.3 µM (active); in experiment [10], 30.1 µM (active). Also, the result in experiment [2], in experiment [5], in [8] and in experiment [9] was inactive.

Turning to `COCC(=O)N(c1c(C)cccc1C)[C@H](C)C(=O)OC`, the result in experiment [1], in experiment [2], in experiment [3], in experiment [4], in experiment [5] and in [6] was inactive. The result in [7], in experiment [8], in experiment [9] and in experiment [10] was inactive.

Take `NC(=O)CCl`: the outcome in [1], in experiment [2], in experiment [4], in experiment [5], in [6] and in experiment [7] was inactive. Besides, the result in [8], in [9] and in [10] was inactive. In addition, the AC50 in experiment [3] is 20 µM (active).

As for `CCOP(=S)(OCC)SCS(=O)(=O)C(C)(C)C`, the result in experiment [1], in experiment [2], in experiment [3], in [4], in [5] and in experiment [6] was inactive. Also, the result in experiment [7], in [8], in experiment [9] and in experiment [10] was inactive.

For the compound `N#Cc1cccnc1`, the outcome in experiment [1], in experiment [2], in experiment [3], in [4], in experiment [5] and in experiment [6] was inactive. For the same compound, the result in experiment [7], in experiment [8], in experiment [9] and in experiment [10] was inactive.

With `Clc1cccc(Cl)c1`, the outcome in [1], in experiment [2], in [3], in [4], in experiment [5] and in [6] was inactive. Moreover, the result in experiment [7], in experiment [8], in [9] and in experiment [10] was inactive.

In the case of `CCOP(=O)(OCC)OC(=CCl)c1ccc(Cl)cc1Cl`, the result in experiment [1], in experiment [2] and in experiment [8] was inactive. Moreover, the half-maximal activity concentration (AC50) in experiment [3] was 33.4 µM (active); in experiment [4], 31.7 µM (active); in experiment [5] it was 28.3 µM (active); in experiment [6], 28 µM (active); in experiment [7], 28.5 µM (active); in experiment [9] it was 29.6 µM (active). The AC50 in experiment [10] is 29.5 µM (active).

With `CC1(C)[C@H](C(=O)O[C@H](C#N)c2cccc(Oc3ccccc3)c2)[C@@H]1/C=C(\Cl)C(F)(F)F`, the result in experiment [1], in experiment [2], in [3], in experiment [4], in experiment [5] and in experiment [6] was inactive. Moreover, the outcome in [7], in experiment [8], in [9] and in experiment [10] was inactive. In experiment [5], the AC50 is 3.39 µM (active).
